# Source: PubChem (National Center for Advancing Translational Sciences (NCATS))
# A selection: hits, their analogues and other compounds. The true share with any hit is near 19%.
# TDP1 cell CPT: DT40-hTDP1 cell growth loss with CPT; hit rate 12% among 420,000; chicken DT40 Tdp1-/-;hTDP1 cells + 20 nM CPT, ATP luminescence, 48 h; Potency, µM (top dose mostly 46.2 µM), inactives show top-dose activity change, negative = growth inhibition, actives largely listed as inhibitors; also: potency is read from the fitted curve at half-maximal effect; nearly all actives have a fitted effect of over 55% in size
#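 Cell growth measured by CellTiter-Glo luminescence after a minimum 48 h, 37 C compound exposure with 20 nM CPT in Tdp1-knockout DT40 cells stably expressing hTDP1, seeded 400/well; qHTS titration format.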
# DT40 TDP1 no CPT: qHTS for Inhibitors of human tyrosyl-DNA phosphodiesterase 1 (TDP1): qHTS in cells in absence of CPT; DT40 Tdp1-/- hTDP1 cells, no CPT, ATP luminescence, 48 h; AID 686978, 2013; hit rate 15% among 420,000; Potency, µM (top dose mostly 46.2 µM), without a hit: at the top dose activity change, negative = growth inhibition, hits mostly inhibitors; also: potency is read from the fitted curve at half-maximal effect; nearly all actives have a fitted effect of over 55% in size
#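 No-CPT arm: Tdp1-/-;hTDP1 DT40 cells (400/well) plus compounds, incubated ≥48 hr at 37 °C. Readout CellTiter-Glo luminescence.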
# HT1080 IDH1KD tx: toxicity to HT-1080 IDH1 knockdown cells (counter line); HT-1080 IDH1 knockdown viability, ATP luminescence, 48 h; Potency, µM (titrated, usually from 46.1 µM), without a hit: top-dose activity, negative = toxicity, hits mostly cytotoxic; hit rate 2% among 360,000; AID 686971;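 also: potency is read from the fitted curve at half-maximal effect; 0% = DMSO wells and -100% = cell-free medium wells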
#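 % activity derives from luminescence (CellTiter-Glo), normalised to DMSO and no-cell wells. HT-1080-IDH1KD cells, 750/well, had 48 h compound exposure at 37 °C.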
# IL-1B inflam inh: blocks inflammasome-driven IL-1 beta release. THP-1 LPS/ATP IL-1B secretion, AlphaLISA, 16 h; active compounds read low. activity change, % at 57.5 µM. hit rate 4.7% among 360,000. AID 743279; in the data active = activity change below about -50%; inconclusive = mostly about -30% to -49%
#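 Secreted IL-1B measured by AlphaLISA bead assay after 16 h compound exposure of THP-1 cells; compounds (final up to 57.5 uM) added 1 h before LPS (250 ng/mL) and ATP (1.25 mM) stimulation; lower signal means less secretion.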
# HT1080-NT tox: kills 2HG-producing HT-1080-NT fibrosarcoma cells; HT-1080-NT fibrosarcoma viability, CellTiter-Glo ATP luminescence, 48 h; Potency, µM (top dose mostly 46.1 µM), for the others: top-dose activity, negative = less viability, usual class: cytotoxic; hit rate 1.6% among 360,000;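 also: NT is the 2HG producing partner of a matched IDH1 knockdown line; potency is read from the fitted curve at half-maximal effect; 0% = DMSO-treated cells and -100% = media-only wells without cells; nearly all actives have a fitted effect of over 55% in size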
#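 HT-1080-NT; 750 cells/well; 5% FBS RPMI; 48 h compound, 37 degrees C; CellTiter-Glo luminescence; curve fitting and curve-class assignment.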
# * hit, by the source's call; ? = inconclusive; . = not tested or not shown; ! = not confirmed by another sample; [ ] = remark or other dose. Unless noted, calls follow the shape of the dose curve; as a rule, active = well fitted curve in the direction sought with a large enough effect; inconclusive = small, poorly fitted or top-dose-only effect, or another doubt; inactive = no such curve, though single readings can be large; an effect the other way counts as inactive or inconclusive. Unless noted, % is scaled to controls: 0 for no effect and ±100 for the full control effect.
SMILES,TDP1 cell CPT,DT40 TDP1 no CPT,HT1080 IDH1KD tx,IL-1B inflam inh,HT1080-NT tox
CN1CCN(C(=O)OC2c3nccnc3C(=O)N2c2ccc(Cl)cn2)CC1 (centres undefined),7%,-15%,.,.,.
Cc1cccc(N2CCN(C(=O)CCS(=O)(=O)c3ccc4c(c3)oc(=O)n4C)CC2)c1C,?,?,-1%,-15,1%
CCOc1ccc(CN(CCc2ccc3c(c2)OCO3)Cc2cc(OC)ccc2O)cc1,?,18µM*,.,.,.
COc1ccc(-n2c(O)c(/C(C)=N/Nc3ccccc3)c(=O)[nH]c2=O)cc1,16%,-10%,1.8µM*,22,1.6µM*
CC(C)(C)n1nnnc1C(c1cc2ccccc2o1)N1CCC2(CC1)C(=O)NCN2c1ccccc1 (centres undefined),?,?,?,-25,-25%
Cc1ccc(C(C)(C)NC(=O)C2CCC(=O)N(C3CCCCCC3)C2)cc1 (centres undefined),?,-10%,3%,17,2%
CNCCCN1c2ccccc2CCc2ccccc21,?,26µM*,?,-58*,?
O=[N+]([O-])c1cc(F)c(N2CCCCCC2)cc1N1CCNCC1,16µM*,?,3%,-8,-6%
CC(C)(C)NC[C@H](O)c1ccc(O)cc1Cl,6%,-2%,.,.,.
O=C1CC[C@@]2(O)[C@H]3Cc4ccc(O)c5c4[C@@]2(CCN3CC2CC2)[C@@H]1O5,12%,-7%,.,.,.
CC(C)[N+](C)(CCC(C(N)=O)(c1ccccc1)c1ccccc1)C(C)C,7.3µM*!,9.2µM*!,3%,8,18%
Cc1cc(O)c2c(c1)C(=O)C13C(=C2O)C(=O)[C@H]2[C@@H](O)[C@@H]1[C@H]1[C@H](O)[C@@H]3C(=O)C3=C(O)c4c(O)cc(C)cc4C(=O)C312 (some centres undefined),0.65µM*,1.2µM*,5.2µM*,27,0.58µM*
C/C(=C/CCC(C)[C@H]1CC[C@@]2(C)C3=C(CC[C@]12C)[C@@]1(C)CCC(=O)C(C)(C)[C@@H]1CC3)C(=O)O (some centres undefined),?,?,6%,0,3%
COc1ccc(-n2c(/C=C/c3ccc(O)c(OC)c3)nc3ccccc3c2=O)cc1,21µM*,26µM*,?,-67*,?
CCOC(=O)c1nc2ccccc2c(=O)n1-c1ccc(C)cc1,?,?,-2%,9,4%
NCCc1c[nH]c2ccccc12,?,-28%,-2%,-13,1%
CCCCn1nnnc1C(CCSC)N1CCC(n2c(=O)[nH]c3ccccc32)CC1 (centres undefined),12µM*,9.2µM*,?,-4,-23%
CCCOP(=O)(c1ccc(N(C)C)cc1)C(O)c1ccc(Cl)cc1Cl (centres undefined),26µM*,26µM*,?,-79*,-1%
CCCOP(=O)(OCCC)C(Nc1cccc(C(F)(F)F)c1)c1ccc(C)cc1 (centres undefined),?,23µM*,?,-2,?
CC1CC[C@@]2(OC1)OC1C(O)C3C4CC[C@H]5CC(O[C@@H]6O[C@@H](CO)[C@H](OC7OC(CO)C(O)C(OC8OCC(O)C(O)[C@H]8O)[C@@H]7O[C@@H]7OC(CO)[C@H](O)[C@@H](O[C@@H]8OC(CO)C(O)C(O)C8O)C7O)C(O)C6O)C(O)C[C@]5(C)C4CC[C@]3(C)C1C2C (some centres undefined),2.3µM*,1.3µM*,.,.,.
COc1cc(NC(=O)c2cccc3c(-c4cccnc4)coc23)cc(OC)c1OC,3.7µM*,3.3µM*,-14%,-78*,?
C[C@H](CO)N1C[C@H](C)[C@H](CN(C)C(=O)Nc2cccc3ccccc23)Oc2c(NC(=O)c3ccc(-c4nccs4)cc3)cccc2C1=O,?,?,-13%,-7,-3%
CCc1nnc(NC(=O)CCc2nc(C3=CCN(C)CC3)no2)s1,-9%,-17%,18%,-54*,5%
Cc1nc2cc(F)ccc2n1C1CCN(Cc2nnnn2CCc2ccccc2)CC1,16µM*,?,-17%,?,-23%
Cc1ccc(S(=O)(=O)N[C@@H](CCCCN)C(=O)CCl)cc1,8.4µM*!,8.4µM*!,-28%,-11,-14%
SMILES,TDP1 cell CPT,DT40 TDP1 no CPT,HT1080 IDH1KD tx,IL-1B inflam inh,HT1080-NT tox
C=CCN1C(=O)/C(=C/c2cccs2)C(=O)NC1=S,16µM*,15µM*,?,-104*,?
CCN(CC)CCSc1nc2ccccc2c(=O)n1-c1ccc(Cl)cc1,7.3µM*,21µM*,.,.,.
CC1(C)C(C(Cl)Cl)C2(Cl)C(Cl)C(Cl)C1(Cl)C2(Cl)Cl (centres undefined),?,-14%,.,.,.
CCOP(=O)(OCC)C(NS(=O)(=O)c1ccccc1)C(Cl)(Cl)Cl (centres undefined),1%,-20%,3%,9,-9%
CCOC(=O)C1=C(NC(=S)NC(=O)c2ccccc2)c2ccccc2CC12CCCC2,16µM*,18µM*,?,?,?
C/C1=C\[C@@H](C)C/C=C/[C@H]2[C@@H]3O[C@]3(C)[C@@H](C)[C@H]3[C@H](Cc4c[nH]c5ccccc45)NC(=O)[C@]32C(=O)/C=C/C(=O)[C@@H]1O,0.15µM*,0.15µM*,?,-105*,-22%
Cc1ccc(-c2nc3ccccc3c(=O)n2-c2cccc(C)n2)cc1,-18%,?,2%,11,3%
C/C(=C\[C@@H](N)C(=O)O)CP(=O)(O)O,16%,-14%,.,.,.
COC(=O)C1=C(c2ccc(-c3ccccc3)c(F)c2)C[C@@H]2CC[C@H]1N2C(=O)NCCOc1ccc(OC)cc1,15µM*,15µM*,-14%,-25,0%
COCCCN1CCN(c2nnc3n2-c2sc(Br)cc2C(c2ccccc2Cl)=NC3)CC1,?,?,13%,-2,0%
COC(=O)C1=C(c2ccc(OCc3ccccc3)cc2)C[C@@H]2CC[C@H]1N2C(=O)NCCCCc1ccccc1,?,18µM*,-11%,-25,-21%
CC1CN(O)C2CCc3nonc3C12O (centres undefined),-6%,-23%,9%,13,14%
COc1ccc(NC2=CC(=O)CC(c3ccccc3)C2)c(OC)c1 (centres undefined),4.1µM*,3.3µM*,2.5µM*,-11,3.5µM*
CCOc1cccc(CNCCc2c(C)[nH]c3ccc(OC(F)(F)F)cc23)c1O,2.9µM*,2.1µM*,18µM*,-98*,?
N#Cc1ccc(CN2CCCC3(CCN(C(=O)Oc4ccccc4)CC3)C2)cc1,-15%,-25%,.,.,.
COC(=O)C1=C(c2ccc(F)cc2F)C[C@@H]2CC[C@H]1N2C(=O)NC1CCCCC1,?,?,5%,2,6%
CC/C(=N\Nc1ccccc1)c1c(O)n(C)c(=O)n(C)c1=O,?,?,?,49,?
NC(N)=Nc1ccc2[nH]c3c(c2c1)C[C@@]1(O)[C@H]2Cc4ccc(O)c5c4[C@@]1(CCN2CC1CC1)[C@H]3O5,2.3µM*,4.6µM*,16µM*,?,15µM*
COc1cccc(-c2nn3c(=O)cc(CN4CCN(C(=O)COc5ccccc5C)CC4)nc3s2)c1,?,23µM*,.,.,.
